Bioassay records (PubChem BioAssay)
An excerpt weighted towards active compounds, which were near 19% of everything screened.
TDP1 cell CPT: qHTS for Inhibitors of human tyrosyl-DNA phosphodiesterase 1 (TDP1): qHTS in cells in presence of CPT. chicken DT40 Tdp1-/-;hTDP1 cells + 20 nM CPT, ATP luminescence, 48 h. Potency, µM (titrated, usually from 46.2 µM), inactives show at the highest dose activity change, negative = growth inhibition, hits mostly inhibitors. 420,000 compounds, 12% hits; note: nearly all actives have a fitted effect of over 55% in size
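Chicken DT40 Tdp1-/- cells stably complemented with human TDP1 were seeded at 400 cells/well in medium containing 20 nM camptothecin, exposed to pin-transferred compounds, and grown at 37 °C for at least 48 hr. Viability was read as ATP luminescence.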
TDP1 inh: qHTS Assay for Inhibitors of Tyrosyl-DNA Phosphodiesterase (TDP1); Tyrosyl-DNA phosphodiesterase 1 (Homo sapiens), Q9NUW8; recombinant TDP1, AlphaScreen DNA substrate cleavage; Potency, µM (highest dose often 130 µM), for inactives: at the highest dose activity change, negative = inhibition, hits mostly inhibitors; 350,000 compounds, 0.28% hits; AID 485290, 2010; note: nearly all actives have a fitted effect of over 40% in size
Target sequence (Q9NUW8 whole entry, looked up): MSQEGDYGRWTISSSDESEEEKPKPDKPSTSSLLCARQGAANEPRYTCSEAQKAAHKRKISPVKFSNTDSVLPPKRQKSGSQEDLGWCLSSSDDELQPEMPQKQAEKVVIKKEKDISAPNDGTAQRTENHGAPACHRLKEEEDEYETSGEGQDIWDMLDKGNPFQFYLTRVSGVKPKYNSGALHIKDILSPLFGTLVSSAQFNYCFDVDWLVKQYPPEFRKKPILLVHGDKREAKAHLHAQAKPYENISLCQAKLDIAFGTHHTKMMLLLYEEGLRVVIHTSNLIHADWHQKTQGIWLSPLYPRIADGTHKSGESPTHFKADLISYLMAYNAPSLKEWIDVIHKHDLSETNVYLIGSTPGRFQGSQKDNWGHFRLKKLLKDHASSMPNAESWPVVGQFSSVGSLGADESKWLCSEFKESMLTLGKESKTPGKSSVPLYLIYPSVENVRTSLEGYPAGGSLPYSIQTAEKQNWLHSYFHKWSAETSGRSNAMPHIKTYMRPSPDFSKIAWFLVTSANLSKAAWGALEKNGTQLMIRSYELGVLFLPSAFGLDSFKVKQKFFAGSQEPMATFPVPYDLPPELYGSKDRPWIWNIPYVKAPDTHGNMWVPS
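Signal: AlphaScreen proximity between streptavidin donor and anti-FITC acceptor beads on intact substrate. Reaction: Tdp1 1 nM, substrate 15 nM final, 5 min RT after 15 min compound preincubation.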
TDP1 cell noCPT: qHTS for Inhibitors of human tyrosyl-DNA phosphodiesterase 1 (TDP1): qHTS in cells in absence of CPT. DT40 Tdp1-/- hTDP1 cells, no CPT, ATP luminescence, 48 h. Potency, µM (doses to about 46.2 µM), inactives show at the top dose activity change, negative = growth inhibition, most hits filed as inhibitors. 420,000 compounds, 15% hits; note: nearly all actives have a fitted effect of over 55% in size
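Camptothecin absent (DMSO only). Human TDP1-complemented DT40 knockout cells, 400 cells/well, 37 °C for minimum 48 hr; ATP measured via CellTiter-Glo, 30 min dark incubation, luminescence.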
RORgamma inh: qHTS for inhibitors of ROR gamma transcriptional activity; Drosophila S2 Gal4-RORgamma UAS-luciferase reporter, 20 h; Potency, µM (series often up to 53.6 µM), for inactives: at the top dose activity change, negative = inhibition, most hits filed as inhibitors; 310,000 compounds, 5.4% hits; Nuclear receptor ROR-gamma (Mus musculus), P51450; note: nearly all actives have a fitted effect of over 60% in size
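Using a luciferase readout, inhibitors were identified by reduced reporter activity in Drosophila cells coexpressing a copper-inducible Gal4–ROR gamma fusion and UAS-driven Photinus luciferase, incubated 20 hr after 700 uM copper sulfate.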
VP16 counter: VP16 counterscreen qHTS for inhibitors of ROR gamma transcriptional activity; Drosophila S2 Gal4-VP16 UAS-luciferase, luminescence, 20 h; Potency, µM (series often up to 53.6 µM), for inactives: at the top dose activity, negative = inhibition, actives largely listed as inhibitors; 310,000 compounds, 3.5% hits;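 note: Gal4-VP16 expression switched on by copper sulfate through the metallothionein promoter; nearly all actives have a fitted effect of over 50% in size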
* marks the source's active call; other numbers are inactive results; ? = inconclusive; nt = no result given; [ ] = dose if it differs, or a comment. Calls come from the whole dose curve; as a rule, active = well fitted curve in the direction sought with a large enough effect; inconclusive = small, poorly fitted or top-dose-only effect, or another doubt; inactive = no such curve, though single readings can be large; an effect the other way counts as inactive or inconclusive. % is set by controls: 0 for no effect and ±100 for the full control effect; potency is the fitted concentration of half-maximal effect.

SMILES	TDP1 cell CPT	TDP1 inh	TDP1 cell noCPT	RORgamma inh	VP16 counter
O=C(CN1C2=NCCCN2c2ccccc21)c1ccc(Cl)cc1Cl	20.6µM*	10.3%	14.6µM*	5.3%	-15.3%
Cc1cc(C)cc(C(=O)NCc2nc(-c3cccc(NC(=O)c4ccccn4)c3)oc2C)c1	-0.2%[9.04 µM]	nt	-11.3%	nt	nt
O=C(NCCCn1ccnc1)C(=O)NCC(c1cccnc1)N1CCN(c2ccc(F)cc2)CC1 (stereo not given)	?	-5.3%	?	-25.5%	-7.0%
NC(=O)c1cccc(-c2coc3c(C(=O)NCc4cccnc4)cccc23)c1	20.6µM*	nt	23.1µM*	nt	nt
O=C(CNC(=O)c1ccccc1F)c1ccccc1	-22.0%	1.0%	16.6%	11.2µM*	?
Cc1cc(C)c(S(=O)(=O)c2cc(F)ccc2C)c(Cl)n1	-20.1%	nt	-23.3%	-37.4%	3.7%
Cc1ccc(-n2nnc3c(=O)n(CC(=O)N4CCOCC4)cnc32)cc1	-10.3%	-1.1%	2.3%	31.7%	-5.0%
Cc1oc(-c2ccccc2Cl)nc1CS(=O)(=O)CC(=O)NCc1ccc(F)cc1	?	3.8%	18.4µM*	nt	nt
O=C(NCCC1=CCCCC1)c1cc2ccccc2oc1=O	-22.6%	2.8%	?	1.3%	23.3%
O=S(=O)(O)Oc1ccc(C(c2ccc(OS(=O)(=O)O)cc2)c2ccccn2)cc1	-2.2%	nt	7.7%	nt	nt
COc1ccc(-n2nc(C(=O)NCC(=O)NCCC3=CCCCC3)c3ccccc3c2=O)cc1OC	-22.4%	-8.2%	18.4µM*	-8.0%	-8.7%
CCOc1ccc(NC(=O)CC2C(=O)OCCN2CC)cc1 (stereo not given)	8.2µM*	-1.9%	?	nt	nt
Cc1ccc(S(=O)(=O)N2CCCc3cc(NC(=O)c4ccc(C(F)(F)F)cc4)ccc32)cc1	?	1.2%	20.6µM*	nt	nt
COc1cccc(-c2nc(NC(C)C)c3ccccc3n2)c1O	?	10.8%	20.6µM*	?	?
COc1ccc(CCN2C(=O)c3[nH]nc(-c4ccccc4O)c3C2c2cccc(O)c2)cc1OC (stereo not given)	-0.5%	1.0%	?	-5.8%	-14.3%
Cc1ccc(-c2nc(SCCOc3ccccc3C)n3[nH]c(=O)cc3n2)cc1	23.1µM*	5.3%	25.9µM*	nt	nt
Cc1ccc2nc(-c3ccco3)c(CC3CCCCC3)n2c1	13µM*	nt	10.3µM*	nt	nt
COc1ccc(-n2c(CN3CCN(c4ccc(F)cc4)CC3)nc3ccc([N+](=O)[O-])cc3c2=O)c(OC)c1	?	nt	?	28.3%	0.6%
CC(NC(=O)c1cc(F)c(F)c(F)c1F)c1ccc(-n2ccnc2)cc1 (stereo not given)	23.1µM*	4.2%	?	10.4%	-16.1%
CCn1c(=O)c2sccc2n2c(CCC(=O)NCc3ccc(Cl)cc3)nnc12	?	0.9%	20.6µM*	nt	nt
N#C/C(=C/c1ccc(Sc2nc3ccccc3[nH]2)o1)c1cccc(Br)c1	?	9.6%	?	?	?
O=C(CCCCCNc1nc(=S)[nH]c2ccccc12)NCc1ccccc1Cl	nt	0.0%	nt	17.8µM*	?
Fc1ccc(-n2c(-c3ccc4c(c3)OCO4)n[nH]c2=S)cc1Cl	3.5%	2.8%	-3.1%	?	?
O=c1[nH]c(NCCCO)nc2c1C1(CCCC1)Cc1ccccc1-2	?	5.4%	?	25.7%	6.7%
Cc1ccc(-c2nc(SCC(N)=O)c(C#N)c3c2CCCC3)cc1	-27.1%	3.5%	-4.7%	15.1%	-2.5%
SMILES	TDP1 cell CPT	TDP1 inh	TDP1 cell noCPT	RORgamma inh	VP16 counter
C=CCn1c(=O)[nH]c2cc(C(=O)N3CCN(c4cccc(Cl)c4)CC3)ccc2c1=O	9.2µM*	4.9%	7.31µM*	-12.2%	?
O=C(CC(SCCO)c1ccc(F)cc1)c1ccco1 (stereo not given)	18.4µM*	-4.4%	16.4µM*	?	-19.0%
O=C(CN1CCCC1c1ccc2c(c1)OCCO2)NC(=O)Nc1ccccc1 (stereo not given)	?	0.3%[56.1 µM]	?	nt	nt
CCOc1ccc([C@@H]2CC=C(C(=O)O)CN2S(=O)(=O)c2ccc(C)cc2)cc1	-9.6%	0.1%	-6.7%	nt	nt
CCOC(=O)C1CCN(c2c(C(=O)c3ccc(OC)cc3)cnc3ccccc23)CC1	20.6µM*	2.9%	16.4µM*	nt	nt
CCN(c1cccc(C)c1)S(=O)(=O)c1cc2c3c(c1)CCN3C(=O)CC2	29.1µM*	-8.3%[0.505 µM]	14.6µM*	nt	nt
Cc1ccc(-c2nnc(NC3CCCC3)s2)cc1	-9.5%	nt	?	11.2µM*	?
O=C(CCCC1=NS(=O)(=O)c2ccccc2N1)N1CCN(c2ccccc2)CC1	?	5.9%	?	22.8%	-7.7%
Fc1ccc(-n2ncc3c(Nc4ccc(Oc5ccc(Cl)cc5)cc4)ncnc32)cc1	?	-2.6%	18.4µM*	nt	nt
CCCCOc1ccc(NC2=NC3(CCCCC3)N=C(N)N2)cc1	5.17µM*	9.3%	2.59µM*	21.2%	-6.6%
CCCCN(CC)CCCNC(=O)c1sc2nc(C)cc(C)c2c1-n1cccc1	?	5.7%	18.4µM*	nt	nt
CCCN(C(=O)c1cc2c(=O)[nH]c3ccc(C)cc3c2s1)c1ccc(CC)cc1	-3.3%	3.9%	-11.2%	nt	nt
CCCCn1c(CN(C)Cc2ccccc2)nc2c1c(=O)n(C)c(=O)n2C	6.51µM*	-2.8%	4.11µM*	?	?
CC1(C(=O)NS(C)(=O)=O)CCN1C(=O)Cc1ccc(-c2ccccc2)cc1 (stereo not given)	-10.5%	nt	-4.0%	nt	nt
CCOCCCNC(=O)c1cccc(NC(=O)C2=C(C)OCCS2)c1	4.8%	nt	3.4%	-10.0%	-2.0%
COc1ccc(/C=N/OCC(=O)NC(c2ccccc2)c2ccccc2)cc1OC	5.17µM*	-2.8%	6.51µM*	?	1.58µM*
Cc1cc(C)cc(NC(=O)C2CCCN2S(=O)(=O)c2ccc3nc(-c4ccccc4)[nH]c3c2)c1 (stereo not given)	?	5.1%	14.6µM*	nt	nt
CCc1ccccc1NC(=O)c1cc(S(=O)(=O)N2CCC(C)CC2)cn1C	?	0.6%	?	nt	nt
CCOC(=O)c1cc2c(=O)n3ccccc3nc2n(Cc2ccco2)c1=NC(=O)c1cccc(OC)c1	?	-2.6%	?	?	-6.2%
COc1cccc2cccc(/C=N/n3cnnc3)c12	0.1%	2.4%	-22.3%	1.4%	-2.2%
CCOC(=O)c1[nH]c(C)c(C(=O)N2CCc3c([nH]c4ccccc34)C2c2ccccn2)c1C (stereo not given)	16.4µM*	-2.5%	?	15.2%	-15.1%
CCC1=Nc2cc(C(=O)N3CCC(C)CC3)ccc2Sc2ccc(C)cc21	16.4µM*	-5.0%	16.4µM*	nt	nt
CCOC(=O)Cc1nn2c(=O)cc(C)nc2s1	17.2%	0.0%	-25.7%	-10.1%	11.0%
